KCNQ2 inh = KCNQ2 (rat) channel inhibition; CHO-K1 KCNQ2, FluxOR thallium flux, 20 min; active compounds read low; B-score at 10 µM; hit rate 1.1% among 310,000;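 active means fluorescence ratio B-score at most minus 3 library SDs, with starting brightness B-score within 2 library SDs, cut at about -5.5 in these data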
Target sequence (O88943 whole entry, looked up): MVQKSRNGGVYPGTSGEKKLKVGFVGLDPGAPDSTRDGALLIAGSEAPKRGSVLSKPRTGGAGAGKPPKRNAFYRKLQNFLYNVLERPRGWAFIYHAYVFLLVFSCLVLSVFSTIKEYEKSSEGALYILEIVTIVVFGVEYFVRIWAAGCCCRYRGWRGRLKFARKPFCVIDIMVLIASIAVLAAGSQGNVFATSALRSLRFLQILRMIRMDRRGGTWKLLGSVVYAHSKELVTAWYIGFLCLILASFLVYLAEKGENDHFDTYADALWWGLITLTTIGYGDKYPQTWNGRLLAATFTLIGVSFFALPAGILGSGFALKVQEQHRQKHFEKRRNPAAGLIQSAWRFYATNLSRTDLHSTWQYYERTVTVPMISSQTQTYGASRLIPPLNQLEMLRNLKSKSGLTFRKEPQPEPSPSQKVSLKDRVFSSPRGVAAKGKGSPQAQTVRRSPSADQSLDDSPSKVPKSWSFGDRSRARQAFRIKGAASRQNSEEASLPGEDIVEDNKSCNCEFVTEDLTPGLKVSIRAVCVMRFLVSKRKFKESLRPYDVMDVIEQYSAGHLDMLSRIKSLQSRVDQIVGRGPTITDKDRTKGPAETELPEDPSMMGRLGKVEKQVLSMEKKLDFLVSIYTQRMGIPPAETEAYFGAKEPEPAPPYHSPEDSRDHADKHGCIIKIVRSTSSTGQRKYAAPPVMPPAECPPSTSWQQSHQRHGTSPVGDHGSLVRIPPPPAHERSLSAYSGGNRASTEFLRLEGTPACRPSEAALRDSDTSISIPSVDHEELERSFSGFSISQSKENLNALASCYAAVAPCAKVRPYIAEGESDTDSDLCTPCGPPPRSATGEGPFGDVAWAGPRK
KCNQ2 enhance = KCNQ2 (rat) channel potentiation; O88943; CHO-K1 KCNQ2, FluxOR thallium flux fluorescence; active compounds read high; B-score at 10 µM; hit rate 0.54% among 310,000; AID 2239;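 active means fluorescence ratio B-score at least 3 SD of library B-scores, with initial fluorescence B-score within 3 of them, cut at about 5.3 in these data; same plate scores as AID 2156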;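 further: B-score of peak minus minimum over baseline fluorescence ratio after K+ and Tl+ stimulus; positive B-score means potentiation of KCNQ2 with more thallium influx and brighter signal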
Active calls of the source: *; i = inactive; nt = no result given. An excerpt weighted towards active compounds, which were near 1.6% of everything screened.

SMILES	KCNQ2 inh	KCNQ2 enhance
CCc1c(C)nc(SCC(=O)N2CCCCC2CC)[nH]c1=O (centres undefined)	i	nt
COc1ccc(C(=O)Nc2ccccc2N2CCN(C(=O)c3ccccc3)CC2)cc1Br	-7.2*	-7.2
CN(C)c1ccc(/C=C/C=N/Nc2nc(N3CCOCC3)nc(N3CCOCC3)n2)cc1	i	nt
Cc1ccccc1S(=O)(=O)Cc1ccc(C(=O)NCc2ccc(F)cc2)o1	i	nt
OCCOCCn1c(C2CCCN2c2nc(-c3ccc(F)cc3)cs2)nc2cc(Cl)c(Cl)cc21 (centres undefined)	i	nt
O=C(/C=C/c1ccc(Cl)cc1)N1CCN(c2c(Cl)cccc2[N+](=O)[O-])CC1	i	nt
COc1ccc(CC(=O)Nc2cccc(-c3nnc(-c4ccc(C)cc4)o3)c2)cc1OC	i	nt
COc1ccc(C(C)=O)cc1CSc1nncn1-c1ccccc1	i	nt
O=C1CCCC(O)=C1C(C#Cc1ccccc1)C1=C(O)CCCC1=O	-6.5*	-6.5
Cc1ccc(C(C)C)c(OCC(=O)NC(=S)Nc2ccccc2N2CCOCC2)c1	-6.5*	-6.5
O=C(C1CCC1)N1CCN(S(=O)(=O)c2ccc(Br)cc2Cl)CC1	i	0.36
CC(C)CCSc1nc(N2CCOCC2)c2c(c1C#N)CC(C)(C)OC2	-6.5*	-6.5
CC(OC(=O)CNC(=O)C12CC3CC(CC(C3)C1)C2)C(=O)Nc1ccc(S(N)(=O)=O)cc1 (centres undefined)	i	nt
CC(C)CC(=O)/C(=C/c1ccc(N(C)C)cc1)n1cncn1	i	1.2
Cc1ccc(NC(=O)c2nc(S(=O)(=O)Cc3ccccc3C)ncc2Cl)cc1C	i	1.2
CCOC(=O)c1ccccc1NC(=O)CSc1nnc(COc2ccccc2C)n1C	-7.1*	-7.1
O=C(CCN1C(=O)c2ccc(Br)cc2C1=O)NC1CCCCC1	i	0.21
S=c1sc2ccccc2n1CCc1ccncc1	i	nt
NC(=O)C(c1ccc(Cl)cc1)c1ncc(C(F)(F)F)cc1Cl (centres undefined)	i	3.4
COc1ccc(CC2(CO)CCN(S(=O)(=O)c3sccc3C)CC2)cc1	i	nt
S=C(NCCc1ccccc1)Nc1nccs1	i	nt
O=C(Nc1ccccc1C(=O)Nc1ccccc1C(=O)O)c1ccccc1	-5.9*	-5.9
COc1ccc(-c2nc(-c3ccccn3)ncc2S(C)(=O)=O)cc1	i	1.5
Cc1cccc(N2CCN(C(=O)c3c(Cl)cnn3C)CC2)c1C	i	nt
CCN(CC)S(=O)(=O)c1cc(C(=O)OCC(=O)NC2CCCc3ccccc32)ccc1C (centres undefined)	-7.7*	-7.7
SMILES	KCNQ2 inh	KCNQ2 enhance
CCOC(=O)C1CCN(C(=O)C2COc3ccccc3O2)CC1 (centres undefined)	i	nt
CCc1ccc(C(=O)C(C)OC(=O)CNS(=O)(=O)c2ccc(C)cc2)cc1 (centres undefined)	i	nt
CN(CC(=O)Nc1ccccc1C(F)(F)F)C(=O)COc1ncnc2ccccc12	i	0.71
CC(=O)N1c2ccc3ccccc3c2C(C)CC12CCCCC2 (centres undefined)	-6.6*	-6.6
O=C(C1CC1)N(CCN(Cc1ccccc1)C(=O)C1CC1)Cc1ccccc1	-7.1*	-7.1
Cc1ccc(-c2ccc(C(=O)O)[nH]2)cc1	i	nt
Cc1ccn2c(NC(=O)C(C)(C)Oc3ccc(Cl)cc3)c(-c3cccs3)nc2c1	-6.4*	-6.4
O=C(c1cccc2ccccc12)C1CCCN(C(=O)c2ccc(N3CCOCC3)cc2)C1 (centres undefined)	i	nt
COC(=O)Cc1ccc(N(Cc2ccccc2F)S(=O)(=O)c2ccc(C)cc2)cc1	-6.6*	-6.6
CCC(C)C(NS(=O)(=O)c1ccc(C)cc1)C(=O)O (centres undefined)	i	0.45
CN1CCN(CC(O)Cn2c3ccccc3c3ccccc32)CC1 (centres undefined)	i	nt
COc1ccc2c(c1)c1ncn(CCN3CCCC3)c(=O)c1n2C	i	1.2
O=C(Cc1ccccc1)Nc1ccc(N2CCCC2)cc1	i	1.8
Oc1ccc(-c2nc(-c3ccc(O)c(O)c3)cs2)cc1	-5.6*	-5.6
COc1cc(C)nc(NCc2ccccc2)n1	i	nt
Nn1c(SCC(=O)Nc2ccc(F)cc2)nnc1-c1cccnc1	i	0.14
Cc1cc(OCC(=O)N2CCc3ccccc3C2)c(C)cc1Br	-6.1*	-6.1
CCCn1c(/N=C/c2ccccc2O)nc2ccccc21	i	1.9
COc1ccc(NC(=O)c2sc3nc(N4CCOCC4)c4c(c3c2N)CC(C)(C)OC4)cc1	i	nt
CC12CCC(C/C1=N\N=C1\NC(=O)/C(=C\c3ccc(Cl)cc3)S1)C2(C)C (centres undefined)	i	13*
CC(=O)Nc1ccc(NC(=O)CSc2ccc3nnc(-c4cccnc4)n3n2)cc1	i	0.5
O=C(NC1CCN(Cc2ccccc2)CC1)c1cn(-c2ccccc2)nc1-c1cccnc1	i	0.71
CCOC(=O)CSc1nnc(-c2cc(OC)c(OC)c(OC)c2)o1	i	0.1
CC(=O)N1C(C(=O)O)Cc2c([nH]c3ccccc23)C1(C)C (centres undefined)	i	7.3*
COc1cccc(/C=N/NC(=O)c2ccc([N+](=O)[O-])cc2Cl)c1O	i	7.7*
SMILES	KCNQ2 inh	KCNQ2 enhance
O=C(/C=C/c1cn(CC(O)CN2CCCCC2)c2ccccc12)c1ccccc1 (centres undefined)	-5.7*	-5.7
CCCC(C)NC(=O)COC(=O)c1cc(Br)c(Br)s1 (centres undefined)	i	0.12
CCOC(=O)C1=C(COCCN)NC(C)=C(C(=O)OC)C1c1ccccc1Cl (centres undefined)	i	nt
CC(=O)c1cccc(NC(=O)c2ccoc2C)c1	i	2.1
Cn1ccnc1Sc1nc(Nc2cccc(Cl)c2)nc(N2CCOCC2)n1	-6.2*	-6.2
CCOCCCN(C)C1CCN(C(=O)c2oc3ccccc3c2NC(=O)c2ccc(F)cc2)CC1	i	nt
Cn1c(=O)n(CC(N)=O)c(=O)c2c1nc(Br)n2Cc1ccccc1	i	0.07
N=C1SCC(=O)N1c1ncc(Cc2cccc(Cl)c2)s1	i	2.1
CCOCCCN(C)C1CCN(S(=O)(=O)c2csc(C(N)=O)c2)CC1	i	nt
CN1CCN(Cc2cccc(Oc3ccccc3)c2)CC1	i	0.44
CCOCCCNC(=O)CSc1nnc(-c2ccc(S(=O)(=O)N3CCCC3)cc2)n1C	i	nt
c1ccc2cc(OCCOCCOc3ccc4ccccc4c3)ccc2c1	i	nt
COc1ccc(-c2nc(=S)[nH][nH]2)cc1OC	i	nt
Cn1c2ccccc2c(=O)c2ccc(C#CC3(N)CCCCC3)cc21	-7.3*	-7.3
Nc1cc(-c2ccc(Cl)cc2)nn1S(=O)(=O)c1cccc2nsnc12	i	5.1
COc1cc(NC(=O)C(=O)NNC(=O)C2CCCCC2)c(OC)cc1Cl	i	9.8*
COc1ccc(-c2nnc(-c3ccc(F)cc3)o2)cc1	i	0.41
COCc1cc(C)nc(SCC(=O)Nc2cc(C(F)(F)F)ccc2N2CCOCC2)c1C#N	-5.6*	-5.6
